Results published in PubChem BioAssay (Tox21).
Values without a mark were called inactive. Results filed as inconclusive are left out. The source made the active and inactive calls. Unless noted, calls follow the shape of the full dose curve.

Experiment: qHTS assay to identify small molecule antagonists of the sonic hedgehog signaling (Shh) pathway - cell viability counter screen (AID 1259367; active = well fitted cell-killing curve with a large enough effect in the repeat runs; also: nearly all actives have a fitted effect of over 55% in size; also: potency is read from the fitted curve at half-maximal effect)
Details: NIH/3T3 Gli1-Luc viability, CellTiter-Fluor, 24 h; series mostly up to 92.4 µM; viability change, negative = cytotoxic: at the top concentration
Outline: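 NIH/3T3-derived Gli1-Luc reporter cells (2,000 per well) rested 4 hr at 37 C, then received DMSO compounds plus conditioned medium. After 23 hr of treatment, CellTiter-Fluor was added for 1 hr at 37C and fluorescence read.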
% is scaled to controls: 0 for no effect and ±100 for the full control effect.

SMILES | viability change, negative = cytotoxic | Potency
SCCc1cnccn1 | 0.51% | 
O=S(=O)(O)CO | 2.58% | 
O=C(c1ccccc1)c1ccc(O)cc1 |  | 49.1 µM (active)
CC(CCc1ccc(O)cc1)NCCc1ccc(O)c(O)c1 (stereo not given) | -20% [at 42.5 µM] | 
Oc1ccc2c(c1)Cc1ccccc1-2 | -7.56% | 
O=C(O)CO | -4.76% | 
CCCCCCCCCCCCCOS(=O)(=O)O | 1.39% | 
CCC(Cl)CC(Cl)C(Cl)C(Cl)C(Cl)C(C)Cl (stereo not given) | 0.145% [at 19 µM] | 
COc1cc(NCc2ccc3nc(N)nc(N)c3c2C)cc(OC)c1OC |  | 15 µM (active)
ClC1=C(Cl)C1(Cl)Cl | 4.81% | 
Cc1ccc(Nc2c(F)cccc2Cl)c(CC(=O)O)c1 | 0.709% [at 42.5 µM] | 
CCSC(=O)N(CC)CC | -1.94% | 
CC(C)C(=O)OCCOc1ccccc1 | 0.473% | 
CCN(Cc1cccc(S(=O)(=O)O)c1)c1ccc(C(=C2C=CC(=[N+](CC)Cc3cccc(S(=O)(=O)O)c3)C=C2)c2ccccc2S(=O)(=O)[O-])cc1 |  | 17.3 µM (active)
CCCCCCCCCCCSCC(=O)O | 8.52% | 

Experiment: qHTS assay to identify small molecule agonists of the sonic hedgehog signaling (Shh) pathway (AID 1259368);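 also: NIH/3T3-derived 3T3Gli1-Luc cells carrying a stable Gli1-driven firefly luciferase reporter; nearly all actives have a fitted effect of over 15% in size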
Details: NIH/3T3 Gli1-Luc reporter, luciferase, 24 h; series mostly up to 92.4 µM; activity change: at the top concentration
Outline: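 Luminescent signal was taken as a measure of Gli1-controlled luciferase expression in stably transfected NIH/3T3-derived cells that had been treated for 24 hr with compounds delivered in DMSO.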

SMILES | activity change
O=C1NC(=O)c2cccc3cccc1c23 | 0.0392%
O=[N+]([O-])C1(Br)COCOC1 | -11.6%
O=C(O)c1cccc(Oc2ccccc2)c1 | 0.237%
Nc1c(Cl)cc(Cl)cc1[N+](=O)[O-] | 0.973%
C=C(C)c1ccccc1 | -2.64%
N[C@@H](Cc1cc(I)c(O)c(I)c1)C(=O)O | 0.716% [at 42.5 µM, active compounds read high]
CCCCCc1ccco1 | -0.491% [at 42.5 µM, active compounds read high]
CSCC[C@H](NC(=O)[C@H](Cc1c[nH]c2ccccc12)NC(=O)CCNC(=O)OC(C)(C)C)C(=O)N[C@@H](CC(=O)O)C(=O)N[C@@H](Cc1ccccc1)C(N)=O | -0.902% [at 42.5 µM, active compounds read high]
CCCCCCOC(=O)CCCCC | -1.49%
O=C(Nc1ccc(C(=O)O)c(O)c1)c1ccccc1 | 0.082% [at 42.5 µM, active compounds read high]
CC(C)COC(=O)COc1cc(Cl)c(Cl)cc1Cl | 2.42%
BrC(Br)C(Br)Br | 0.948%
O=c1[nH][nH]c(=O)c2cc([N+](=O)[O-])ccc12 | 0.539%
C1CCCCC1 | -0.474%
O=C(Oc1ccccc1)c1ccc2ccccc2c1O | 10.2%
COC(=O)CC(C(C)=O)C(=O)OC (stereo not given) | -1.09%
NC(=O)c1ccccc1[N+](=O)[O-] | 0.275%
CC[C@H]1OC(=O)[C@H](C)[C@@H](O[C@H]2C[C@@](C)(OC)[C@@H](O)[C@H](C)O2)[C@H](C)[C@@H](O[C@@H]2O[C@H](C)C[C@H](N(C)C)[C@H]2O)[C@](C)(O)C[C@@H](C)CN(C)[C@H](C)[C@@H](O)[C@]1(C)O | -6.4% [at 42.5 µM, active compounds read high]
SCCc1cnccn1 | 0.345%
Cc1ccc(N(CC2=NCCN2)c2cccc(O)c2)cc1 | -2.09% [at 42.5 µM, active compounds read high]
O=S(=O)(O)CO | 0.184%
O=C(c1ccccc1)c1ccc(O)cc1 | 5.72%
Oc1ccc2c(c1)Cc1ccccc1-2 | 1.21%
O=C(O)CO | 0.755%
COc1cc(NCc2ccc3nc(N)nc(N)c3c2C)cc(OC)c1OC | -1.11% [at 42.5 µM, active compounds read high]
ClC1=C(Cl)C1(Cl)Cl | -0.789%
Cc1ccc(Nc2c(F)cccc2Cl)c(CC(=O)O)c1 | -0.0471% [at 42.5 µM, active compounds read high]
CCSC(=O)N(CC)CC | -0.791%
CCN(Cc1cccc(S(=O)(=O)O)c1)c1ccc(C(=C2C=CC(=[N+](CC)Cc3cccc(S(=O)(=O)O)c3)C=C2)c2ccccc2S(=O)(=O)[O-])cc1 | -10.9% [at 42.5 µM, active compounds read high]
CCCCCCCCCCCSCC(=O)O | 1.29%

Experiment: qHTS assay to identify small molecule antagonists of the sonic hedgehog signaling (Shh) pathway (AID 1259369); also: nearly all actives have a fitted effect of over 45% in size; also: potency is read from the fitted curve at half-maximal effect
Details: NIH/3T3 Gli1-Luc reporter, Shh antagonist, luminescence 24 h; series mostly up to 92.4 µM; activity change, negative = inhibition: at the top concentration
Outline: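 Screening used 3T3Gli1-Luc cells at 2,000 per well, compounds delivered in DMSO, and conditioned medium as agonist stimulus; plates incubated 24hr at 37 C and 5% CO2 before a 30min luciferase step.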

SMILES | activity change, negative = inhibition | Potency
O=C1NC(=O)c2cccc3cccc1c23 | -11.2% | 
O=[N+]([O-])C1(Br)COCOC1 |  | 43.3 µM (active)
O=C(O)c1cccc(Oc2ccccc2)c1 | 0% | 
C=C(C)c1ccccc1 | -2.27% | 
N[C@@H](Cc1cc(I)c(O)c(I)c1)C(=O)O | 0% [at 42.5 µM] | 
CSCC[C@H](NC(=O)[C@H](Cc1c[nH]c2ccccc12)NC(=O)CCNC(=O)OC(C)(C)C)C(=O)N[C@@H](CC(=O)O)C(=O)N[C@@H](Cc1ccccc1)C(N)=O | 38.1% [at 42.5 µM] | 
CCCCCCOC(=O)CCCCC | 13.1% | 
O=C(Nc1ccc(C(=O)O)c(O)c1)c1ccccc1 | 22.2% [at 42.5 µM] | 
COC(OC)OC | 0% | 
CC(C)COC(=O)COc1cc(Cl)c(Cl)cc1Cl | -1.52% | 
BrC(Br)C(Br)Br | 5.18% | 
O=c1[nH][nH]c(=O)c2cc([N+](=O)[O-])ccc12 | 4.08% | 
C1CCCCC1 | 2.2% | 
O=C(Oc1ccccc1)c1ccc2ccccc2c1O | 32% | 
COC(=O)CC(C(C)=O)C(=O)OC (stereo not given) | 17.1% | 
NC(=O)c1ccccc1[N+](=O)[O-] | -7.05% | 
Cc1ccc(N(CCO)CCO)cc1 | 10.1% | 
SCCc1cnccn1 | -5.39% | 
O=S(=O)(O)CO | 1.76% | 
O=C(c1ccccc1)c1ccc(O)cc1 |  | 15.5 µM (active)
CC(CCc1ccc(O)cc1)NCCc1ccc(O)c(O)c1 (stereo not given) | -2.35% [at 42.5 µM] | 
O=C(O)CO | 16.5% | 
CCCCCCCCCCCCCOS(=O)(=O)O | 0.729% | 
CCC(Cl)CC(Cl)C(Cl)C(Cl)C(Cl)C(C)Cl (stereo not given) | 58.5% [at 19 µM] | 
CC(C)COC(=O)c1ccc(O)cc1 | -26.1% | 
ClC1=C(Cl)C1(Cl)Cl | -3.54% | 
Cc1ccc(Nc2c(F)cccc2Cl)c(CC(=O)O)c1 | 14.9% [at 42.5 µM] | 
CCSC(=O)N(CC)CC | 0% | 
CC(C)C(=O)OCCOc1ccccc1 | 7.13% | 
CCN(Cc1cccc(S(=O)(=O)O)c1)c1ccc(C(=C2C=CC(=[N+](CC)Cc3cccc(S(=O)(=O)O)c3)C=C2)c2ccccc2S(=O)(=O)[O-])cc1 |  | 3.08 µM (active)
